# Assay results as given in PubChem BioAssay (NCATS).
# “And” between values parts separate entries of the source, which are not always exact repeats. Equal values may be shown once. Records with an inconclusive call do not appear. Unmarked numbers belong to inactive results. The source made the active and inactive calls. Calls follow the shape of the dose curve; as a rule, active = well fitted inhibition curve with a large enough effect; inconclusive = small, poorly fitted or top-dose-only effect; inactive = flat fitted curve, though single readings scatter.
# Experiments:
# CRL-7250 = normal cell line; test: Cytotoxic Profiling of Annotated Libraries Using Quantitative High-Throughput Screening (AID 1296008); conditions: Five cell lines viability, CellTiter-Glo ATP luminescence, 48-72 h; max response: active compounds read low; also: potency is read from the fitted curve at half-maximal effect; as to max response: % is scaled to controls: 0 for no effect and ±100 for the full control effect
# Summary of the method: (§1)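 Cells exposed to compounds for 48 or 72 hr at 37 degrees Celsius. Viability read as ATP-coupled luminescence with CellTiter-Glo after 10 min at room temperature.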
# HEK293 = test: as above; conditions: Five cell lines viability, CellTiter-Glo ATP luminescence, 48-72 h; max response: active compounds read low
# Summary of the method: as §1
# HaCat [1] = test: as above; conditions: Five cell lines viability, CellTiter-Glo ATP luminescence, 48-72 h; max response: active compounds read low
# Summary of the method: as §1
# KB-3-1 = test: as above; conditions: Five cell lines viability, CellTiter-Glo ATP luminescence, 48-72 h; max response: active compounds read low
# Summary of the method: as §1
# NIH3T3 = test: as above; conditions: Five cell lines viability, CellTiter-Glo ATP luminescence, 48-72 h; max response: active compounds read low
# Summary of the method: as §1
# HACAT [2] = test: qHTS assay to identify novel small-molecules to repurpose for Merkel cell carcinoma treatment (AID 1296009); conditions: MCC and control cell lines, CellTiter-Glo viability, 72 h; at 44.8 µM (top of the series) unless noted
# Summary of the method: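 Cells were treated for 72 hr at 37 degree celsius with compounds in 8- or 11-point dose response. Viability was read by CellTiter-Glo luminescence, normalized to no-cell (cytotoxicity) and DMSO controls.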
# Also: nearly all actives have a fitted effect of over 60% in size.
compound,measurement,setting,value
COc1cc(N2CCC(C(N)=O)CC2)ccc1Nc1nc(N)c(Cl)c(Nc2ccccc2S(=O)(=O)C(C)C)n1,outcome,CRL-7250,inactive
same,Potency,HEK293,1.48 µM (active)
same,max response,HaCat [1],-18.3%
same,max response,KB-3-1,2.09%
same,Potency,NIH3T3,3.72 µM (active)
CC(C=CC(=O)NO)=C[C@@H](C)C(=O)c1ccc(N(C)C)cc1,Potency,CRL-7250,5.26 µM (active)
same,Potency,HEK293,1.05 µM (active)
same,Potency,HaCat [1],2.96 µM (active)
same,Potency,KB-3-1,1.18 µM (active)
same,Potency,NIH3T3,1.48 µM (active)
COC(=O)[C@@H]1[C@H]2C[C@@H]3c4[nH]c5ccccc5c4CCN3C[C@@H]2CC[C@@H]1O,outcome,CRL-7250,inactive
same,outcome,HEK293,inactive
same,outcome,HaCat [1],inactive
same,max response,KB-3-1,1.87%
same,max response,NIH3T3,-9.61%
same,outcome,HACAT [2],inactive
NC(=O)c1cccc(-c2cccc(OC(=O)NC3CCCCC3)c2)c1,outcome,CRL-7250,inactive
same,max response,HEK293,-9.31%
same,outcome,HaCat [1],inactive
same,max response,KB-3-1,6.26%
same,outcome,NIH3T3,inactive
same,outcome,HACAT [2],inactive
N#Cc1cc(NC(=O)Nc2nnc(-c3ccncc3)s2)ccc1-c1cn[nH]c1,max response,CRL-7250,-3.75%
same,outcome,HEK293,inactive
same,outcome,HaCat [1],inactive
same,max response,KB-3-1,0.642%
same,max response,NIH3T3,-2.38%
same,outcome,HACAT [2],inactive
CC(=O)NC(CS)C(=O)O (stereo not drawn),max response,CRL-7250,1.57%
same,max response,HEK293,-9.86%
same,outcome,HaCat [1],inactive
same,max response,KB-3-1,-3.44%
same,max response,NIH3T3,-5.75%
same,outcome,HACAT [2],inactive
Cc1cc(-c2nnc3n2CCCCC3)c(C)n1-c1ccccc1,max response,CRL-7250,-6.3%
same,max response,HEK293,-6.24%
same,outcome,HaCat [1],inactive
same,max response,KB-3-1,-0.0627%
same,max response,NIH3T3,1.52%
same,outcome,HACAT [2],inactive
CC1(C)CC(O)CC(C)(C)N1[O],outcome,CRL-7250,inactive
same,outcome,HEK293,inactive
same,outcome,HaCat [1],inactive
same,max response,KB-3-1,7.14%
same,max response,NIH3T3,-4%
same,outcome,HACAT [2],inactive
C[C@@]12C(=O)OC(=O)[C@@]1(C)C1CCC2O1,Potency,CRL-7250,5.26 µM (active)
same,Potency,HEK293,8.33 µM (active)
same,Potency,HaCat [1],26.4 µM (active)
same,Potency,KB-3-1,7.43 µM (active)
same,Potency,NIH3T3,13.2 µM (active)
COc1ccc(CCC(=O)c2c(O)cc(O[C@@H]3O[C@H](CO)[C@@H](O)[C@H](O)[C@@H]3O[C@@H]3O[C@@H](C)[C@H](O)[C@@H](O)[C@@H]3O)cc2O)cc1O,max response,CRL-7250,-4.09%
same,max response,HEK293,-11.6%
same,outcome,HaCat [1],inactive
same,max response,KB-3-1,-1.61%
same,outcome,NIH3T3,inactive
same,outcome,HACAT [2],inactive
CN(C)c1ccc(C(=O)NCCCCCCC(=O)NO)cc1,Potency,CRL-7250,2.64 µM (active)
same,Potency,HEK293,1.87 µM (active)
same,Potency,HaCat [1],4.69 µM (active)
same,Potency,KB-3-1,2.35 µM (active)
same,Potency,NIH3T3,3.72 µM (active)
CCCCCCCCCCCCCCCC(=O)OC[C@@H](NC(=O)C(Cl)Cl)[C@H](O)c1ccc([N+](=O)[O-])cc1,max response,CRL-7250,-9.61%
same,max response,HEK293,2.69%
same,outcome,HaCat [1],inactive
same,outcome,KB-3-1,inactive
same,max response,NIH3T3,0.666%
same,outcome,HACAT [2],inactive
C[C@H](O)[C@@H]1C(=O)N2C(C(=O)O)=C(S[C@@H]3CN[C@H](CNS(N)(=O)=O)C3)[C@@H](C)[C@@H]12,max response,CRL-7250,4.32%
same,max response,HEK293,0.869%
same,outcome,HaCat [1],inactive
same,outcome,KB-3-1,inactive
same,outcome,NIH3T3,inactive
same,outcome,HACAT [2],inactive
CCN(C(=O)c1c(O)c2c(Cl)cccc2n(C)c1=O)c1ccccc1,Potency,CRL-7250,5.9 µM (active)
same,Potency,HEK293,4.18 µM (active)
same,outcome,HaCat [1],inactive
same,max response,KB-3-1,3.28%
same,max response,NIH3T3,-5.88%
same,outcome,HACAT [2],inactive
COc1cc([C@@H]2c3cc4c(cc3[C@@H](O[C@@H]3O[C@@H]5CO[C@@H](c6cccs6)O[C@@H]5[C@H](O)[C@@H]3O)[C@H]3COC(=O)[C@H]23)OCO4)cc(OC)c1O,Potency,CRL-7250,16.6 µM (active)
same,Potency,HEK293,0.148 µM (active)
same,Potency,HaCat [1],0.59 µM (active)
same,Potency,KB-3-1,0.743 µM (active)
same,Potency,NIH3T3,0.132 µM (active)
O=C(C[C@@H]1CC=CCCC(=O)O[C@H](c2ccccc2)CNC1=O)NCc1ccc(Cl)cc1,outcome,CRL-7250,inactive
same,max response,HEK293,-3.28%
same,outcome,HaCat [1],inactive
same,outcome,KB-3-1,inactive
same,max response,NIH3T3,-2.63%
same,outcome,HACAT [2],inactive
COC(=O)[C@@H]1CC2=CC(=O)CC[C@]2(C)[C@@]23O[C@@H]2C[C@@]2(C)[C@H](CC[C@@]24CCC(=O)O4)[C@@H]13,max response,CRL-7250,-3.2%
same,outcome,HEK293,inactive
same,outcome,HaCat [1],inactive
same,outcome,KB-3-1,inactive
same,outcome,NIH3T3,inactive
same,outcome,HACAT [2],inactive
Cc1coc2c1C(=O)C(=O)c1c-2ccc2c(C)cccc12,max response,CRL-7250,-23.2%
same,max response,HEK293,-8.46%
same,outcome,HaCat [1],inactive
same,outcome,KB-3-1,inactive
same,max response,NIH3T3,-4.31% and -4.38%
same,outcome,HACAT [2],inactive
